Results filed as inconclusive are left out. Activity calls are given as the source filed them. How the source made its calls: active means hit-call score of the fitted dose curve at least 0.9, where 1 is the maximum; inconclusive means response in the unintended direction; inactive means score below 0.9.
The compounds below were run against Nuclear receptor subfamily 1 group I member 2 (Homo sapiens) (UniProt O75469) (assay: ATG_PXR_TRANS: Attagene TRANS-FACTORIAL HepG2 Assay for human Pregnane X Receptor (PXR) (AID 2283008)).
Nuclear receptor subfamily 1 group I member 2 (Homo sapiens), sequence (O75469 whole entry, looked up): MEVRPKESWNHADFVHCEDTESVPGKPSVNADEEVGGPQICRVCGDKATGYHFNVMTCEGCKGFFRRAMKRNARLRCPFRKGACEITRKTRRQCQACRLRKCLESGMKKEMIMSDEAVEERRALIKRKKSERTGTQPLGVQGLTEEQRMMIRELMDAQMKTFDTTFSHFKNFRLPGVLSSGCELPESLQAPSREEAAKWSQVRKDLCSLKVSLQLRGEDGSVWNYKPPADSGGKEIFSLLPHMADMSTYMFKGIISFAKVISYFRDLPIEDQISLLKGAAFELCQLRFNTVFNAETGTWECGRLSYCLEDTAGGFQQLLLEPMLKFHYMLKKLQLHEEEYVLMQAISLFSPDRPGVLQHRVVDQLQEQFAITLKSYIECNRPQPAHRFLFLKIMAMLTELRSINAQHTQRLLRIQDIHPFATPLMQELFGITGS
Protocol: ATG_TRANS is a cell-based, multiplexed-readout assay that uses HepG2, a human liver cell line, with measurements taken at 24 hours after chemical dosing in a 24-well plate.ATG_PXR_TRANS is one of 30 assay component(s) measured or calculated from the ATG_TRANS assay. It is designed to make measurements of mRNA induction, a form of inducible reporter, as detected with fluorescence intensity signals by Reverse transcription polymerase chain reaction (RT-PCR) and Capillary electrophoresis technology.Data from the assay component ATG_PXR_TRANS was analyzed into 1 assay endpoint. This assay endpoint, ATG_PXR_TRANS, was analyzed in the positive analysis fitting direction relative to DMSO as the negative control and baseline of activity. Using a type of inducible reporter, measures of mRNA for gain-of-signal activity can be used to understand the reporter gene at the transcription factor-level as they relate to the gene NR1I2. Furthermore, this assay endpoint can be referred to as a primary readout, because this assay has produced multiple assay endpoints where this one serves a reporter gene function. To generalize the intended target to other relatable targets, this assay endpoint is annotated to the nuclear receptor intended target family, where the subfamily is non-steroidal.
Human liver HepG2 cells are transiently transfected with multiple reporter transcription units (MRTUs) in 6-well plates using FuGene 6 reagent (Roche; 3 ml FuGene/1 mg DNA). The MRTU constructs are regulated by a cis-regulating element (promoter). […] A major difference between the CIS and TRANS system is that in CIS activities of endogenous TFs are measured, whereas the TRANS assay evaluates changes in activities of exogenous, chimeric NR-Gal4 proteins. […] At the end of 24 hour incubation, total RNA was isolated using TriZol reagent (Invitrogen). The isolated RNA is then reverse-transcribed using oligo(dT) primer and Mo-MLV reverse transcriptase (Invitrogen) with DNAse I (Ambion) treatment for 30 min. The one-tenth of the produced cDNA was amplified by PCR using Taq DNA polymerase (Invitrogen) and two reporter sequence-specific primers. The PCR products were fluorescently labeled by primer extension with 6-arboxyfluorescein (6-FAM) 5'-labeled reporter sequence-specific primer (2 min at 95 C, 20 s at 68 C and 10 min at 72 C) and these products were digested with 5U of HpaI (New England Biolabs) for 2h at 37 C. The fragments were purified using Qiaquick PCR columns (Qiagen), analyzed on an ABI 3130xL genetic analyzer (Applied Biosystems) with peak positions identified by using a set of X-rhodamine (ROX)-labeled MapMarker1000 molecular weight standards (BioVentures). The raw capillary electrophoresis data was processed using Attagraph software (Attagene).

Row | SMILES | outcome | AC50
1 | Nc1ncn([C@@H]2O[C@H](CO)[C@@H](O)[C@H]2O)c(=O)n1 | inactive | 
2 | CC(=O)OCCC1CCCCC1 | inactive | 
3 | C=C1[C@H]2CC[C@@H]3[C@H]2C(C)(C)CCC[C@]13C | inactive | 
4 | CCC(C)(C)C1CCCCC1OC(C)=O (stereo not given) | inactive | 
5 | CCCCCCCCCCCCCCCC[N+](C)(C)CC | inactive | 
6 | C[Si](C)(C)O[Si](O)(O)O | inactive | 
7 | CCCCCCCCc1ccc(Nc2ccc(CCCCCCCC)cc2)cc1 |  | 1.68 µM (active)
8 | CCCCCc1ccc(Cl)cc1 | inactive | 
9 | S=C(NC1CCCCC1)NC1CCCCC1 |  | 8.05 µM (active)
10 | CCc1ccc2c(c1)C(=O)c1ccccc1C2=O |  | 4.34 µM (active)
11 | CC(=O)CC(N)=O | inactive | 
12 | CCCCC(CC)COCC1CO1 (stereo not given) | inactive | 
13 | O=C(c1ccc(O)cc1)c1ccc(O)cc1O | inactive | 
14 | O=C1Nc2ccccc2C1(c1ccc(O)cc1)c1ccc(O)cc1 | inactive | 
15 | O=C(O)CC(C(=O)O)C(CC(=O)O)C(=O)O (stereo not given) | inactive | 
16 | C=CC(=O)OCCC(=O)O | inactive | 
17 | Nc1ccc2cc3ccccc3cc2c1 | inactive | 
18 | CCN(CCO)c1cccc(C)c1 |  | 27 µM (active)
19 | CCCCCCOC(=O)C(C)CC (stereo not given) | inactive | 
20 | c1ccc(CNCc2ccccc2)cc1 | inactive | 

Row | SMILES | outcome | AC50
21 | COCCOCCOCCOCCOC | inactive | 
22 | CCOCC(=O)O | inactive | 
23 | COc1ccc([C@@H]2CC(=O)c3c(O)cc(O[C@@H]4O[C@H](CO[C@@H]5O[C@@H](C)[C@H](O)[C@@H](O)[C@H]5O)[C@@H](O)[C@H](O)[C@H]4O)cc3O2)cc1OC | inactive | 
24 | c1ccc2c(c1)ccc1cc3c(ccc4ccccc43)cc12 | inactive | 
25 | C=C(C)C(=O)OCCO | inactive | 
26 | Cc1ccc(N/N=c2\c(=O)cc/c(=N/Nc3ccc(S(=O)(=O)O)cc3)c2=O)c(C)c1 | inactive | 
27 | CC1=CC[C@H](C(C)C)C=C1 |  | 0.822 µM (active)
28 | CC(C)(c1cc(Br)c(OCCO)c(Br)c1)c1cc(Br)c(OCCO)c(Br)c1 |  | 1.71 µM (active)
29 | C[C@]12CCC(=O)C=C1CC[C@@H]1[C@@H]2C(=O)C[C@@]2(C)[C@H]1CC[C@]2(O)C(=O)CO |  | 26.9 µM (active)
30 | Cc1ccc2oc(=O)ccc2c1 | inactive | 
31 | [Cl][Bi]([Cl])([c]1ccccc1)([c]1ccccc1)[c]1ccccc1 | inactive | 
32 | C=C(C)C(=O)OCCOc1ccccc1 | inactive | 
33 | Nc1cccc(C(F)(F)F)c1 | inactive | 
34 | C#CC1(O)CC[C@H]2[C@@H]3CCC4=CCCC[C@@H]4[C@H]3CC[C@@]21C (stereo not given in full) |  | 2.14 µM (active)
35 | C=C(C)c1cccc(C(C)(C)N=C=O)c1 |  | 0.0915 µM (active)
36 | O=C(Nc1ccccc1SSc1ccccc1NC(=O)c1ccccc1)c1ccccc1 |  | 8.27 µM (active)
37 | O=S(=O)(O)c1ccc2cc(O)c(S(=O)(=O)O)cc2c1 | inactive | 
38 | CCOC(=O)c1ccc(N(C)C)cc1 |  | 27.5 µM (active)
39 | O=C(O)Cc1c(Cl)ccc(Cl)c1Cl | inactive | 
40 | CC(=O)NS(=O)(=O)c1ccc(N)cc1 | inactive | 

Source: PubChem BioAssay (EPA / NIEHS)
